# Rows were chosen to be rich in hits. Some 2.9% of all compounds tested hit in one or more screens of this group.
# S2 tox – reduces viability in counter-screen for ATXN expression inhibitors. Potency, µM (series often up to 56.7 µM), actives largely listed as cytotoxic. S2 cells (HEK-293 line with an ATXN2-luciferase reporter) viability, CellTiter-Fluor protease fluorescence, 24 h. actives 0.49% (n = 400,000); further: nearly all actives have a fitted effect of over 40% in size
# Nrf2 ARE act – Nrf2 pathway activation; AREc32 ARE-luciferase reporter (MCF7-derived line), luminescence, 24 h; Potency, µM (doses to about 46.1 µM), without a hit: at the highest dose activation, hits mostly activators; actives 0.31% (n = 410,000); further: % of control where 0% means no effect; nearly all actives have a fitted effect of over 65% in size
#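 Reporter line AREc32 (ARE-Fluc), seeded overnight in OPTI-MEM with 5% FBS; compound pin-transferred, 24 hr at 37 deg C, 5% CO2; luminescent read-out.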
# A549 tox – A549 cytotoxicity, counter-screen for Nrf2 inhibitors. A549 ARE-Fluc cells, CellTiter-Fluor viability, 18-24 h. Potency, µM (top dose mostly 46 µM), for inactives: top-dose activity change, negative = cytotoxicity, hits mostly inhibitors. actives 0.16% (n = 390,000); further: on the % scale 0 is the no-effect control and ±100 the full control effect
#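 A549 ARE-Fluc cells in 5% FBS OPTI-MEM, 5000 cells/well, rested 2 h then exposed to compounds in concentration-response for 18-24 h at 37 °C. Viability by CellTiter-Fluor fluorescence (Ex 405/Em 525) after 30 min; luciferase luminescence (BugLite, 15 min, RT) read afterwards.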
# Nrf2 inh – blocks Nrf2 signaling; actives 2.1% (n = 360,000); A549 ARE-Fluc reporter, luciferase luminescence, 18-24 h; Potency, µM (highest dose often 46 µM), inactives show at the highest dose activity change, negative = inhibition, most hits filed as inhibitors; further: on the % scale 0 is the no-effect control and ±100 the full control effect; nearly all actives have a fitted effect of over 60% in size
#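 Concentration-response testing used A549 ARE_Fluc cells at 5000 cells/well. Following an 18-24 h compound incubation, viability was read by fluorescence (Ex 405/Em 525) and luciferase output by luminescence.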
# ATXN2 expr inh – reduces ATXN2 reporter expression in HEK-293 cells; HEK-293 ATXN2-luciferase reporter, luminescence, 24 h; Potency, µM (doses to about 57 µM), for inactives: top-dose activity change, negative = inhibition, hits mostly inhibitors; actives 0.72% (n = 360,000); AID 1745845; further: on the % scale 0 is the no-effect control and ±100 the full control effect; nearly all actives have a fitted effect of over 55% in size
#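 qHTS (up to 57 uM final) was run with 24 h compound exposure of reporter cells at 37 °C. Each well was multiplexed: SteadyGlo luminescence measured ATXN2-luciferase expression after a fluorogenic Gly-Phe-AFC viability readout (25 uM final).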
# Active calls of the source: *; i = inactive; u = inconclusive; x = no result shown; [ ] = another dose, or the depositor's remark. The call rests on the fitted dose curve; in most records, active means well fitted curve in the direction sought with a large enough effect; inconclusive means small, poorly fitted or top-dose-only effect, or another doubt; inactive means no such curve, though single readings can be large; an effect the other way counts as inactive or inconclusive. Potency means the concentration at half of the fitted maximal effect.
SMILES,S2 tox,Nrf2 ARE act,A549 tox,Nrf2 inh,ATXN2 expr inh
CCCN(CC1CC1)C(=O)CSc1ncnc2sc(C)c(C)c12,i,1%,-1%,u,-13%
COCCNC(=O)C(NC(=O)C1CCC(C)CC1)C(C)C (stereo unspecified),i,0%,0%,15%,x
COc1ccc(NC(=O)c2cn3c(nc4ccccc43)c(C#N)c2C)cc1,i,-1%,0%,-22%,0%
CC(=O)N1c2ccc(S(=O)(=O)NCCC(=O)Nc3ccc(F)cc3)cc2CC1C (stereo unspecified),i,1%,0%,0%,1%
CCCCn1nnnc1C(c1cc2ccccc2o1)N1CCN(c2ccccc2F)CC1 (stereo unspecified),i,1%,x,x,6%
O=C(CNc1cccc(S(=O)(=O)N2CCCC2)c1)Nc1cccc(Br)c1,u,2%,-23%,21µM*,-24%
COc1cc(C2NC(=O)c3c(sc4c3CCN(C)C4)N2)cc(OC)c1OC (stereo unspecified),i,0%,-4%,11%,7%
O=C(CN(C(=O)Cn1nnc(-c2ccc(F)cc2)n1)C1CCCC1)NC1CCCC1,i,0%,0%,x,2%
CC(C)NC(=O)C1CCN(C(=O)c2cc3sccc3n2Cc2ccc(F)cc2)CC1,i,0%,u,15µM*,u
O=S(=O)(C/C(=C/CO)S(=O)(=O)c1ccccc1)c1ccccc1,20µM*,u,16µM*,u,u
CCOP(=O)(OCC)C(NC(=O)Nc1ccc(Cl)c(Cl)c1)c1ccccc1 (stereo unspecified),i,4%,-3%,5%,-12%
Cc1nn(-c2ccccc2)c(C)c1C(=O)OC(C)C(=O)NC1CCCCC1 (stereo unspecified),i,1%,-21%,18µM*,-36%
Oc1cc(NCc2ccc(F)cc2)cc2cccnc12,u,-3%,-14%,u,u
COc1ccc(NC(=O)N2CCN(c3nc(-c4cccc(OC)c4)cs3)CC2)cc1,u,0%,-13%,u,22µM*
N#CC(c1ccc(F)cc1)c1ccc(C(=O)c2ccc(F)cc2)cc1 (stereo unspecified),i,4%,-11%,15µM*,-16%
O=C(Nc1cccc(S(=O)(=O)Nc2ccc(SC(F)F)cc2)c1)C1CCC1,i,3%,-16%,u,-27%
CCNc1nc(NCC)n2c(SCC(=O)Nc3cccc(Cl)c3)nnc2n1,i,0%,-10%,u,-16%
CS(=O)(=O)N1CCN(c2ccc(NC(=O)c3ccc([N+](=O)[O-])o3)cc2)CC1,u,u,13µM*,-9%,x
Cc1ccc(S(=O)(=O)Cc2cn3cccnc3n2)cc1,i,0%,-1%,1%,2%
C[C@@H]1CC=C[C@H]2[C@H]1C(=O)N(Cc1ccccc1)[C@H]2c1ccc2ccccc2c1,i,1%,u,21µM*,-12%
O=C(/C=C/c1ccco1)Nc1cccc(S(=O)(=O)N2CCOCC2)c1,i,5.6µM*,4%,1%,15%
CCc1ccc(CN(Cc2ccco2)C(=O)c2ccc(C)cc2)cc1,x,6%,1%,-23%,x
COc1cccc(NC(=O)C2C3C=CC(O3)C2C(=O)O)c1 (stereo unspecified),i,0%,0%,1%,-23%[2.22 µM]
Cc1ccc(S(=O)(=O)N(C)S(=O)(=O)c2ccc(C)cc2)cc1,i,4%,4%,23µM*,-20%
N#Cc1ccc(CN2CCN(C(=O)c3ccc(S(=O)(=O)N4CCCCCC4)cc3)CC2)cc1,u,0%,-9%,16µM*,x
SMILES,S2 tox,Nrf2 ARE act,A549 tox,Nrf2 inh,ATXN2 expr inh
CCOc1ccc2nc(N3CCCC(C(=O)NCc4ccccc4Cl)C3)sc2c1 (stereo unspecified),x,4%,-8%,21%,x
Fc1ccc(-n2nnnc2-c2cnc(-c3cccs3)nc2C(F)(F)F)cc1,u,-2%,u,15µM*,u
COc1ccc(NS(=O)(=O)c2cc3c(cc2C)N(C(C)=O)CCO3)cc1OC,i,0%,2%,9%,10%
O=C(Nc1ncc(Cc2ccccc2)s1)C1CCN(C(=O)c2ccco2)CC1,x,x,-11%,21µM*,x
CSc1ccc(CCNC(=O)CCc2nnc3ccc(NCCCN4CCCC4=O)nn23)cc1,i,-1%,-9%,3%,x
COc1ccccc1NC(=O)Cc1csc(NC(=S)Nc2ccccc2)n1,u,3%,18µM*,21µM*,-13%
CCOC(=O)n1c(=O)n(Cc2ccc(Cl)cc2Cl)c2ccccc21,i,-1%,-18%,x,2%
CC(C)Cn1c(N)c(C(=O)COC(=O)c2ccc(Br)cc2)c(=O)n(C)c1=O,i,-1%,-16%,u,u
O=C(Nc1cccc(Cl)c1)N1CCN2C(=O)c3ccccc3C12c1ccccc1 (stereo unspecified),u,3%,u,21µM*,-24%
CCN(C(=O)CSc1cc(-c2ccccc2)c2ccc(OC)cc2n1)C1CCS(=O)(=O)C1 (stereo unspecified),i,4%,u,23µM*,-14%
O=C1NCCN(Cc2ccc(Cl)c(F)c2)C1CC(=O)N1CCCO1 (stereo unspecified),i,-1%,6%,u,48%
O=C1N(Cc2cccc(Cl)c2)C[C@@H]2C[C@@H](c3cccn3-c3cccnc3)N3CCC[C@@]123,u,0%,-13%,21µM*,u
CC1CCc2c(sc3ncnc(SCC(=O)N(C)C4CCS(=O)(=O)C4)c23)C1 (stereo unspecified),i,0%,-4%,16µM*,x
COc1ccc(C(=O)NCCc2ccc(Cl)cc2)cc1S(=O)(=O)N1CCCCC1C (stereo unspecified),i,0%,-7%,16µM*,x
CCOC(=O)Cn1cc(/C=C/[N+](=O)[O-])c2ccccc21,x,-3%,-5%,-19%,x
Cn1c(SCC(=O)N/N=C/c2cc([N+](=O)[O-])ccc2O)nnc1-c1ccccc1,i,-1%,-3%,-26%,u
Nc1ccccc1C=C1Cc2ccccc2C1=O,i,2.8µM*,2%,u,100%
COc1ccc(CSc2nc3ccncc3n2Cc2nc(-c3ccc(OC)c(OC)c3)oc2C)cc1,x,10%,u,-14%,-32%
CCCCC(=O)Nc1ccc(C)c(O)c1,i,0%,-5%,x,28%
C=CCn1c(CSCc2ccccc2)nnc1SCC(=O)N1CCN(c2ccccc2)CC1,i,1%,-7%,u,-8%
CCn1nc(C)c(NC(=O)/C=C/c2cnn(C)c2C)c1C,i,0%,-18%,-18%,1%
CC(=O)NC(c1ccco1)c1cc(F)c2cccnc2c1O (stereo unspecified),14µM*,-1%,-8%,u,u
Cc1cc(S(=O)(=O)c2ccc(Cl)cc2)nc(S(=O)(=O)c2ccc(Cl)cc2)c1C#N,0.79µM*,u,x,x,x
Cc1ccc(/C=N/Nc2cccc(C(=O)O)c2)s1,i,-2%,-1%,u,u
O=C(CSc1nc(=O)n(CCN2CCOCC2)c2c1CCCC2)Nc1ccc(F)cc1F,i,0%,11%,13%,-5%
